# Reference: article PMC11062922 (Nature Chemical Biology, 2023)
# Read-outs that look alike come from different tables or passages of the source.
# Columns and labels:
# [1] = system: AAK1; set-up: species or system human, MV4-11 + K-562 + COLO205 + SK-N-BE2 + OVCAR-8; conditions: read-out: apparent Kd, n = 1
# [2] = system: CLK1; set-up: species or system human, MV4-11 + K-562 + COLO205 + SK-N-BE2 + OVCAR-8; conditions: read-out: apparent Kd, n = 1
# [3] = system: CLK4; set-up: species or system human, MV4-11 + K-562 + COLO205 + SK-N-BE2 + OVCAR-8; conditions: read-out: apparent Kd, n = 1
# [4] = system: BMP2K; set-up: species or system human, MV4-11 + K-562 + COLO205 + SK-N-BE2 + OVCAR-8; conditions: read-out: apparent Kd, n = 1
# [5] = system: FLT4; set-up: species or system human, MV4-11 + K-562 + COLO205 + SK-N-BE2 + OVCAR-8; conditions: read-out: apparent Kd; compound concentrations: 100 nM and 1000 nM (sheet 'Samples'), CATDS: 1.78487472229053E-2; n = 1
# [6] = system: GAK; set-up: species or system human, MV4-11 + K-562 + COLO205 + SK-N-BE2 + OVCAR-8; conditions: read-out: apparent Kd, compound concentrations: 100 nM and 1000 nM (sheet 'Samples'), n = 1
# [7] = system: GSK3A; set-up: species or system human, MV4-11 + K-562 + COLO205 + SK-N-BE2 + OVCAR-8; conditions: read-out: apparent Kd, n = 1
# [8] = system: GSK3B; set-up: species or system human, MV4-11 + K-562 + COLO205 + SK-N-BE2 + OVCAR-8; conditions: read-out: apparent Kd, n = 1
# [9] = system: PAK4; set-up: species or system human, MV4-11 + K-562 + COLO205 + SK-N-BE2 + OVCAR-8; conditions: read-out: apparent Kd; compound concentrations: 100 nM and 1000 nM (sheet 'Samples'), CATDS: 1.9668858061390699E-2; n = 1
# [10] = system: PKN1; set-up: species or system human, MV4-11 + K-562 + COLO205 + SK-N-BE2 + OVCAR-8; conditions: read-out: apparent Kd, n = 1
# [11] = system: PKN3; set-up: species or system human, MV4-11 + K-562 + COLO205 + SK-N-BE2 + OVCAR-8; conditions: read-out: apparent Kd, n = 1
# [12] = molecular target: Q6ZSR9 (human, UniProt Q6ZSR9); set-up: species or system MV4-11 + K-562 + COLO205 + SK-N-BE2 + OVCAR-8; conditions: read-out: apparent Kd, n = 1
# [13] = system: RET; set-up: species or system human, MV4-11 + K-562 + COLO205 + SK-N-BE2 + OVCAR-8; conditions: read-out: apparent Kd; compound concentrations: 100 nM and 1000 nM (sheet 'Samples'), CATDS: 2.33186267232918E-2; n = 1
# [14] = system: SIK2; set-up: species or system human, MV4-11 + K-562 + COLO205 + SK-N-BE2 + OVCAR-8; conditions: read-out: apparent Kd; compound concentrations: 100 nM and 1000 nM (sheet 'Samples'), CATDS: 2.09056260277059E-2; n = 1
# [15] = system: CSNK2A1;CSNK2A3; set-up: species or system human, MV4-11 + K-562 + COLO205 + SK-N-BE2 + OVCAR-8; conditions: read-out: apparent Kd, compound concentrations: 100 nM and 1000 nM (sheet 'Samples'), n = 1
# [16] = system: CSNK2A2; set-up: species or system human, MV4-11 + K-562 + COLO205 + SK-N-BE2 + OVCAR-8; conditions: read-out: apparent Kd, compound concentrations: 100 nM and 1000 nM (sheet 'Samples'), n = 1
# [17] = system: MELK; set-up: species or system human, MV4-11 + K-562 + COLO205 + SK-N-BE2 + OVCAR-8; conditions: read-out: apparent Kd; compound concentrations:100 nM and 1000 nM (sheet 'Samples'); n = 1
# [18] = system: NUAK1; set-up: species or system human, MV4-11 + K-562 + COLO205 + SK-N-BE2 + OVCAR-8; conditions: read-out: apparent Kd; compound concentrations:100 nM and 1000 nM (sheet 'Samples'); n = 1
# [19] = system: FLT3; set-up: species or system human, MV4-11 + K-562 + COLO205 + SK-N-BE2 + OVCAR-8; conditions: read-out: apparent Kd; compound concentrations:100 nM and 1000 nM (sheet 'Samples'); n = 1
# [20] = compound concentrations:100 nM and 1000 nM (sheet 'Samples')
# Sequence of Q6ZSR9 (Q6ZSR9 whole entry, looked up): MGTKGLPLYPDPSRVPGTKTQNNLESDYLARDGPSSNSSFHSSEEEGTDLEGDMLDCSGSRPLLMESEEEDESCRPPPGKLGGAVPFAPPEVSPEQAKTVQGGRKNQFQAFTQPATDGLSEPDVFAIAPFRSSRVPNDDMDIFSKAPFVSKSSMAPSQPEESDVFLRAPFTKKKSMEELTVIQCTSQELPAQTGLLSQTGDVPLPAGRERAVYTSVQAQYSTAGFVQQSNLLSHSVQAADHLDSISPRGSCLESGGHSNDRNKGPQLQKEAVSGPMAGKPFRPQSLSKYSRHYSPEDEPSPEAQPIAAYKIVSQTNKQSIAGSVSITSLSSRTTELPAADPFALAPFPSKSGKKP
smiles,measurement,setting,value
CCC(CC)(CC)n1cnc2c(N)ncnc21 [SKF-97620],potency estimated from few doses,"[1]; compound concentrations: 100 nM and 1000 nM (sheet 'Samples'), CATDS: 2.5595683701841399E-2",1620 nM
same,potency estimated from few doses,"[2]; compound concentrations: 100 nM and 1000 nM (sheet 'Samples'), CATDS: 2.7794407506576899E-2",1260 nM
same,potency estimated from few doses,"[3]; compound concentrations: 100 nM and 1000 nM (sheet 'Samples'), CATDS: 2.9101207913204901E-2",1100 nM
Cl.Cn1c(=O)c(Cc2ccccc2F)cc2cnc(NC3CCOCC3)nc21 [RO3305377-001],potency estimated from few doses,"[1]; compound concentrations: 100 nM and 1000 nM (sheet 'Samples'), CATDS: 2.16510603665701E-2",917 nM
same,potency estimated from few doses,"[4]; compound concentrations: 100 nM and 1000 nM (sheet 'Samples'), CATDS: 1.6723713809558501E-2",1910 nM
same,potency estimated from few doses,"[2]; compound concentrations: 100 nM and 1000 nM (sheet 'Samples'), CATDS: 1.9184829290140398E-2",1250 nM
same,potency estimated from few doses,"[3]; compound concentrations: 100 nM and 1000 nM (sheet 'Samples'), CATDS: 2.3036060895887101E-2",796 nM
same,potency estimated from few doses,[5],1540 nM
same,potency estimated from few doses,[6]; CATDS: 3.35725694953104E-2,389 nM
same,potency estimated from few doses,"[7]; compound concentrations: 100 nM and 1000 nM (sheet 'Samples'), CATDS: 3.04876999302407E-2",459 nM
same,potency estimated from few doses,"[8]; compound concentrations: 100 nM and 1000 nM (sheet 'Samples'), CATDS: 2.4100870065686699E-2",722 nM
same,potency estimated from few doses,[9],1170 nM
same,potency estimated from few doses,"[10]; compound concentrations: 100 nM and 1000 nM (sheet 'Samples'), CATDS: 1.63422390888056E-2",2080 nM
same,potency estimated from few doses,"[11]; compound concentrations: 100 nM and 1000 nM (sheet 'Samples'), CATDS: 1.86767996374981E-2",1350 nM
same,potency estimated from few doses,"[12]; compound concentrations: 100 nM and 1000 nM (sheet 'Samples'), CATDS: 2.0313751812051702E-2",1070 nM
same,potency estimated from few doses,[13],775 nM
same,potency estimated from few doses,[14],998 nM
NS(=O)(=O)c1cccc(-c2ccc3c(NC(=O)C4CC4)n[nH]c3c2)c1 [SB-741905],potency estimated from few doses,"[1]; compound concentrations: 100 nM and 1000 nM (sheet 'Samples'), CATDS: 0.126213197239569",1210 nM
same,potency estimated from few doses,"[12]; compound concentrations: 100 nM and 1000 nM (sheet 'Samples'), CATDS: 0.101605627816376",2410 nM
Cn1cc(C2=C(c3ccc(OC[C@@H](O)CO)cc3)C(=O)NC2=O)c2ccccc21 [RO3208546-000],potency estimated from few doses,"[1]; compound concentrations: 100 nM and 1000 nM (sheet 'Samples'), CATDS: 3.6946772477140302E-2",1320 nM
same,potency estimated from few doses,"[2]; compound concentrations: 100 nM and 1000 nM (sheet 'Samples'), CATDS: 3.5256752059163503E-2",1510 nM
same,potency estimated from few doses,[6]; CATDS: 4.3278259075416499E-2,885 nM
same,potency estimated from few doses,"[7]; compound concentrations: 100 nM and 1000 nM (sheet 'Samples'), CATDS: 5.7986352312034098E-2",489 nM
same,potency estimated from few doses,"[8]; compound concentrations: 100 nM and 1000 nM (sheet 'Samples'), CATDS: 4.5953894166210499E-2",774 nM
same,potency estimated from few doses,"[12]; compound concentrations: 100 nM and 1000 nM (sheet 'Samples'), CATDS: 3.3781584093652402E-2",1720 nM
Cn1cc(C=C2C(=O)Nc3cccnc32)c2ccccc21 [GW441756X],potency estimated from few doses,"[1]; compound concentrations: 100 nM and 1000 nM (sheet 'Samples'), CATDS: 0.22645425815754",1250 nM
same,potency estimated from few doses,"[4]; compound concentrations: 100 nM and 1000 nM (sheet 'Samples'), CATDS: 0.330795354292378",609 nM
same,potency estimated from few doses,"[12]; compound concentrations: 100 nM and 1000 nM (sheet 'Samples'), CATDS: 0.24113419116187701",1090 nM
O=C1N=C(N[C@H](CO)c2ccccc2)S/C1=C\c1ccc2ncccc2c1 [RO4554339-000],potency estimated from few doses,"[1]; compound concentrations: 100 nM and 1000 nM (sheet 'Samples'), CATDS: 0.10816447707824001",735 nM
same,potency estimated from few doses,[15]; CATDS: 0.26590884807239001,111 nM
same,potency estimated from few doses,[16]; CATDS: 0.32699476113935999,80.2 nM
same,potency estimated from few doses,"[12]; compound concentrations: 100 nM and 1000 nM (sheet 'Samples'), CATDS: 9.0735809704368106E-2",1320 nM
Cc1cc(NC(=O)c2cccc(NC(=O)/C=C/CN(C)C)c2)ccc1Nc1nccc(-c2cccnc2)n1 [JNK-IN-7],potency estimated from few doses,[1]; [20],1000 nM
same,potency estimated from few doses,[4]; [20],1330 nM
same,potency estimated from few doses,[3]; [20],1630 nM
same,potency estimated from few doses,[17],2110 nM
same,potency estimated from few doses,[18],688 nM
same,potency estimated from few doses,[12]; [20],883 nM
Nc1nccc(-c2ccc3c(N)n[nH]c3c2)n1 [GSK1034945A],potency estimated from few doses,[1]; [20],194 nM
same,potency estimated from few doses,[4]; [20],194 nM
same,potency estimated from few doses,[2]; [20],35.4 nM
same,potency estimated from few doses,[3]; [20],25 nM
same,potency estimated from few doses,[17],828 nM
same,potency estimated from few doses,[12]; [20],225 nM
O=C1N=C(NCc2ccccc2Br)S/C1=C\c1ccc2ncccc2c1 [RO4506918-000],potency estimated from few doses,"[1]; compound concentrations: 100 nM and 1000 nM (sheet 'Samples'), CATDS: 8.9232255617264805E-2",910 nM
same,potency estimated from few doses,"[2]; compound concentrations: 100 nM and 1000 nM (sheet 'Samples'), CATDS: 0.17031966096866",202 nM
same,potency estimated from few doses,"[3]; compound concentrations: 100 nM and 1000 nM (sheet 'Samples'), CATDS: 0.31130162986837101",76.5 nM
same,potency estimated from few doses,[15]; CATDS: 0.124108593087182,383 nM
same,potency estimated from few doses,[16]; CATDS: 0.192604305943326,162 nM
same,potency estimated from few doses,"[12]; compound concentrations: 100 nM and 1000 nM (sheet 'Samples'), CATDS: 9.2903146742856602E-2",804 nM
CCn1c(-c2nonc2N)nc2cncc(Br)c21 [SB-738004],potency estimated from few doses,[1]; [20],517 nM
same,potency estimated from few doses,[2]; [20],1420 nM
same,potency estimated from few doses,[3]; [20],505 nM
same,potency estimated from few doses,[19],1190 nM
same,potency estimated from few doses,[7]; [20],445 nM
same,potency estimated from few doses,[8]; [20],724 nM
same,potency estimated from few doses,[17],1660 nM
same,potency estimated from few doses,[10]; [20],553 nM
same,potency estimated from few doses,[11]; [20],1320 nM
same,potency estimated from few doses,[12]; [20],369 nM
